# Reference: ChEMBL document CHEMBL3988442, “University of Dundee, Small-Polar-MMV Screening Library” (2021)
# For part of these data: Entries with a potency or affinity are not part of this list.
# Experiments:
# Parameters in all cases: scale not given: direction of the effect not stated beside the values
# [1] = biological target: Protein translocase subunit SecA (Escherichia coli (strain K12)) (UniProt P10408); experiment: Assay to Identify E. coli SecA ATPase Inhibitors; type: functional; details: 30 µM
# [2] = biological target: T1, Ubiquitin-activating enzyme e1, putative (Leishmania donovani (strain BPK282A1)) (UniProt E9BSI1); experiment: Leishmania donovani Ubiquitin Activating Enzyme (LdE1); type: functional; details: 30 µM
# T1 sequence (whole entry): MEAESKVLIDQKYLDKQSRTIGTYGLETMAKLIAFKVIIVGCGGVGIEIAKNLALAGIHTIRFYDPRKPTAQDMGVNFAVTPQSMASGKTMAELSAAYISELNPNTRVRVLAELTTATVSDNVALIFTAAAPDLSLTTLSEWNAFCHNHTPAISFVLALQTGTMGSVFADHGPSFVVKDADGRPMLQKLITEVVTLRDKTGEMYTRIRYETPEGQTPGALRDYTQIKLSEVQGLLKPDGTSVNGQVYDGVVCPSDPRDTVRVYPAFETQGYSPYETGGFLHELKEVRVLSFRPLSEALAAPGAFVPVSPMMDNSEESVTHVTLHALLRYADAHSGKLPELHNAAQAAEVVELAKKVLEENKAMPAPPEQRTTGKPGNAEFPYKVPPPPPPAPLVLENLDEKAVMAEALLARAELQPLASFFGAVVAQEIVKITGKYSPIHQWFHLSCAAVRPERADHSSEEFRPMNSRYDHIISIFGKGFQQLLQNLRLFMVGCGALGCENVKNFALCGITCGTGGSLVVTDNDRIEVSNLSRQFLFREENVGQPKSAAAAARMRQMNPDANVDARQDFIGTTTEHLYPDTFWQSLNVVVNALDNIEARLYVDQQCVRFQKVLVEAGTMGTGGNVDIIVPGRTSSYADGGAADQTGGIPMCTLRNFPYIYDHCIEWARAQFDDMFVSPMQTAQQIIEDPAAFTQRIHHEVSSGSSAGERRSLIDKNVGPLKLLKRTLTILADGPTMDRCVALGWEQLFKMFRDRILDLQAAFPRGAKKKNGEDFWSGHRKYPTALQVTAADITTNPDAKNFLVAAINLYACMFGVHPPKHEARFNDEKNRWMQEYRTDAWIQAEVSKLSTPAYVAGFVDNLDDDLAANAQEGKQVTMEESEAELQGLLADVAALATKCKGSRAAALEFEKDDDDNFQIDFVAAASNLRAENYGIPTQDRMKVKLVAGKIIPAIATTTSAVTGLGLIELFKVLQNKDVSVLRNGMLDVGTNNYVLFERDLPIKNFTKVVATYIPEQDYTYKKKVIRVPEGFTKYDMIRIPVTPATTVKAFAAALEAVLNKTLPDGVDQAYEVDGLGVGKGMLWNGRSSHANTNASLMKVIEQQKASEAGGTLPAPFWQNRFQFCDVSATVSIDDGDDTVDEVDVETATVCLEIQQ
# [3] = biological target: T2, Aspartate--tRNA(Asp/Asn) ligase (Mycobacterium tuberculosis (strain ATCC 25618 / H37Rv)) (UniProt P9WFW3); experiment: Assay for Asp RNA synthetase-1 from Mycobacterium tuberculosis; type: functional; details: 30 µM; note: in the data most compounds retested in dose-response had high values
# T2 sequence (whole entry): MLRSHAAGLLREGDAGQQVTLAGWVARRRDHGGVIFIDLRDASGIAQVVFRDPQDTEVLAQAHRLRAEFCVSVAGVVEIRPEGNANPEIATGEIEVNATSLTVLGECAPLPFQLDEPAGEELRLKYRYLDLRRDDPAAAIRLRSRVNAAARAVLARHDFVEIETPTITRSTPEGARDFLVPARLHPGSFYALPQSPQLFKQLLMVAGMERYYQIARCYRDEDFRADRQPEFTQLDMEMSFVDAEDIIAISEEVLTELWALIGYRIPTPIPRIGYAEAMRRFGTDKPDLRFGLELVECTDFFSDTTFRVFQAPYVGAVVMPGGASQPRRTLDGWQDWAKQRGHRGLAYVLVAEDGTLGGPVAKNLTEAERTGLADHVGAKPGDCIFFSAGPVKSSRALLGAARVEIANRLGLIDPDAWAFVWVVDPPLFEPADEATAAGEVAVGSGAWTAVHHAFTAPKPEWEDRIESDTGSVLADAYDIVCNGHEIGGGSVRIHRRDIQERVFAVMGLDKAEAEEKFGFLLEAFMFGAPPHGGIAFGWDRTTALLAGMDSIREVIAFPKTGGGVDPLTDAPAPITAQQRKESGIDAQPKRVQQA
# [4] = biological target: AMP-activated protein kinase, AMPK (Homo sapiens) (UniProt P54646+O43741+P54619+Q9UGJ0+Q9Y478+Q13131+Q9UGI9); experiment: AMP-dependent Kinase enzyme assay. An in vitro enzyme assay that detects ADP turnover that is directly proportional to AMPK activity. This uses naive AMPK that is activated during the assay with MK-8722; type: functional; details: 30 µM
# [5] = biological target: Sialic acid-binding Ig-like lectin 9 (Homo sapiens) (UniProt Q9Y336); experiment: Hs-Siglec9 ALPHAscreen SOP 20170721; details: 10 µM
# Trypanosoma cruzi = experiment: Trypanosoma cruzi phosphomannomutase and mannose-1-phosphate guanylyltransferase assay; type: functional; details: 10 µM
# [6] = biological target: T3, Arginase-2, mitochondrial (Homo sapiens) (UniProt P78540); experiment: in vitro enzyme assay to detect the production of urea directly proportional to the activity of Arginase II; type: functional; details: 33.3 µM; note: in the data most compounds retested in dose-response had high values
# T3 sequence (whole entry): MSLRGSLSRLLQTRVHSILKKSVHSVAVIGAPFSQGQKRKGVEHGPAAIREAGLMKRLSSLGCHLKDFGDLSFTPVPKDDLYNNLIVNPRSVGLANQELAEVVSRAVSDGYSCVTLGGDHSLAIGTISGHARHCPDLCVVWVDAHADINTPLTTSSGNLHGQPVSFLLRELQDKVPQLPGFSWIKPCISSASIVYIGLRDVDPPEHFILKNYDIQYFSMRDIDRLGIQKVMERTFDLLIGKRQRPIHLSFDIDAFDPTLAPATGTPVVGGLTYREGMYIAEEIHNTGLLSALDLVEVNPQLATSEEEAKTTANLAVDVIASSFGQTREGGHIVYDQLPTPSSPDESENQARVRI
# [7] = biological target: T4, Proteasome subunit beta (Trypanosoma cruzi) (UniProt O96673); experiment: Trypanosoma cruzi proteasome chymotrypsin-like activity (TcProtChymo) assay.; note: in the data most compounds retested in dose-response had high values; type: functional; details: 9.37 µM
# T4 sequence (whole entry): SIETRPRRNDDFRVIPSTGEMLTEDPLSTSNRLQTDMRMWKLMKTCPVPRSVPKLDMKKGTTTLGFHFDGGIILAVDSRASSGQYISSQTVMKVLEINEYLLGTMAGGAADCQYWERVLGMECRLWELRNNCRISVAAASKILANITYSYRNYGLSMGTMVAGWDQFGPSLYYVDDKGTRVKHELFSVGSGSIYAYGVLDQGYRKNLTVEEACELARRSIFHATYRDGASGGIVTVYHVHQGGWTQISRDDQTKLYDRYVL
# Homo sapiens = species on record: Homo sapiens; experiment: To identify inhibition of the IFN signalling (Jak-Stat) pathway via expression of an eGFP reporter gene under the control of an IFN-stimulated response element (ISRE) containing MxA promoter.; type: functional; details: 30 µM
# [8] = biological target: Shiga toxin 2 (Escherichia coli O157:H7) (UniProt P09385+P09386); experiment: E. coli 0.157:H7 Shiga Toxin SOP - stx2 screening assay; type: functional; details: 30 µM
# [9] = biological target: T5, Tyrosyl-tRNA synthetase, putative (Trypanosoma cruzi (strain CL Brener)) (UniProt Q4DSP6); experiment: Trypanosoma cruzi tyrosyl tRNA synthetase (TcYRS) _High Tyrosine SOP; type: functional; details: 30 µM; note: in the data most compounds retested in dose-response had high values
# T5 sequence (whole entry): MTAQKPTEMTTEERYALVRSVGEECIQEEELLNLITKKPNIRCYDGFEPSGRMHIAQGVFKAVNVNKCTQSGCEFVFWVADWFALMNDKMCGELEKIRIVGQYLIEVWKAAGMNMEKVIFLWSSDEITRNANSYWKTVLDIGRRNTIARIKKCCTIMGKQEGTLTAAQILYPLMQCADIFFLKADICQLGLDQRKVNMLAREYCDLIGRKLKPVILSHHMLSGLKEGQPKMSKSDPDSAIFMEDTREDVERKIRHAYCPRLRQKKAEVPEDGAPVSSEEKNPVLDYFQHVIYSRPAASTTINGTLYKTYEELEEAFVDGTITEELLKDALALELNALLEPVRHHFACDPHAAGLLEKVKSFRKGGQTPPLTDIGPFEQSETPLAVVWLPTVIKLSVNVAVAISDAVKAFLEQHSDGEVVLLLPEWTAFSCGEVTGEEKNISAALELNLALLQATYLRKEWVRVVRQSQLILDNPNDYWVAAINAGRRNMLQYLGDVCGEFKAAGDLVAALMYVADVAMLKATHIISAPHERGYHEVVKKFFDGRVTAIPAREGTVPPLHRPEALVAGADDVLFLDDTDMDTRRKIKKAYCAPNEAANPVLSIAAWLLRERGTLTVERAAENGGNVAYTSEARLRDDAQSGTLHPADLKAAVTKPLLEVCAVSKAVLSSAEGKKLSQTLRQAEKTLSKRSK
# [10] = biological target: T5, Tyrosyl-tRNA synthetase, putative (Trypanosoma cruzi (strain CL Brener)); experiment: Trypanosoma cruzi tyrosyl tRNA synthetase (TcYRS) SOP; type: functional; details: 30 µM
# [11] = biological target: Chromo domain-containing protein 1 (Saccharomyces cerevisiae (strain ATCC 204508 / S288c) (Baker's yeast)) (UniProt P32657); experiment: ScCHD-1 Enzyme Inhibition Assay; type: functional; details: 30 µM; note: in the data most compounds retested in dose-response had high values
# Sequence of Chromo domain-containing protein 1 (Saccharomyces cerevisiae (strain ATCC 204508 / S288c) (Baker's yeast)) (P32657 whole entry, the tested form may be a part): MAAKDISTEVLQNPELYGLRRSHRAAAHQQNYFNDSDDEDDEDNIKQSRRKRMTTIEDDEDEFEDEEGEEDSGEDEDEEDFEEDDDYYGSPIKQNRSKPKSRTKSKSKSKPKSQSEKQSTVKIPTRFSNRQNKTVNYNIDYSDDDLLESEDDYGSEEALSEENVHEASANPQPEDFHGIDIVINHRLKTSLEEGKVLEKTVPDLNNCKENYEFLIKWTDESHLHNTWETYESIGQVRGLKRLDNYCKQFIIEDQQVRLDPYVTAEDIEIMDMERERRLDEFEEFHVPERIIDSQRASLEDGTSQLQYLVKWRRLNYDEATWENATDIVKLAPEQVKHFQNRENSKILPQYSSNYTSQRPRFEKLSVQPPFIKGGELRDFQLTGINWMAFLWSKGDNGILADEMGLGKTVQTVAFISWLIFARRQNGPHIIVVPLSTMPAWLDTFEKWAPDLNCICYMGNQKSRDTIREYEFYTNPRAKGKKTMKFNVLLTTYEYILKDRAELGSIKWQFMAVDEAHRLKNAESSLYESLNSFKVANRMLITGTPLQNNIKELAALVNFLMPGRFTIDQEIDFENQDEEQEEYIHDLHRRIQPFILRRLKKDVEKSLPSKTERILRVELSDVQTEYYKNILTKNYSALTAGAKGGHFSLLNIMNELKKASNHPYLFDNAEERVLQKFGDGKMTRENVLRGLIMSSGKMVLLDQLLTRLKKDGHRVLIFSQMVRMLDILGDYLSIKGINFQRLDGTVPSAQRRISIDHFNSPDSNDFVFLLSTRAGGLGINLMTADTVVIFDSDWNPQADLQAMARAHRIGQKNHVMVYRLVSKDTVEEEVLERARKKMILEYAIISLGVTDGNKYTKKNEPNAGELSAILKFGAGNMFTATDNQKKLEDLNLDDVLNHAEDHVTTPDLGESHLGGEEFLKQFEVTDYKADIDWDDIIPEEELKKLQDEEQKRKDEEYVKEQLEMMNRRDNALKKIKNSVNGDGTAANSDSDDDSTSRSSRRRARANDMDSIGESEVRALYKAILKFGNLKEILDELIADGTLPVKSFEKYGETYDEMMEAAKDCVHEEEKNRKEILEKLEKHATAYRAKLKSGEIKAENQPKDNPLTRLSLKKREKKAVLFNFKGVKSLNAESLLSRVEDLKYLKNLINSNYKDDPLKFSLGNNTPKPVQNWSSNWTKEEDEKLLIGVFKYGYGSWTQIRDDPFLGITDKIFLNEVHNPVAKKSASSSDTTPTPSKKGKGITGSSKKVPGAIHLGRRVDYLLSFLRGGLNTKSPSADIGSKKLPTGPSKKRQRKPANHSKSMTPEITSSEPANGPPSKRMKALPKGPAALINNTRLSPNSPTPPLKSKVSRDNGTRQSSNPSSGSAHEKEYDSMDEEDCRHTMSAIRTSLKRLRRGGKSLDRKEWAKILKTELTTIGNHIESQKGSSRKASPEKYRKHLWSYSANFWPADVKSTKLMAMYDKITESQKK
# Sequence of Protein translocase subunit SecA (Escherichia coli (strain K12)) (P10408 whole entry): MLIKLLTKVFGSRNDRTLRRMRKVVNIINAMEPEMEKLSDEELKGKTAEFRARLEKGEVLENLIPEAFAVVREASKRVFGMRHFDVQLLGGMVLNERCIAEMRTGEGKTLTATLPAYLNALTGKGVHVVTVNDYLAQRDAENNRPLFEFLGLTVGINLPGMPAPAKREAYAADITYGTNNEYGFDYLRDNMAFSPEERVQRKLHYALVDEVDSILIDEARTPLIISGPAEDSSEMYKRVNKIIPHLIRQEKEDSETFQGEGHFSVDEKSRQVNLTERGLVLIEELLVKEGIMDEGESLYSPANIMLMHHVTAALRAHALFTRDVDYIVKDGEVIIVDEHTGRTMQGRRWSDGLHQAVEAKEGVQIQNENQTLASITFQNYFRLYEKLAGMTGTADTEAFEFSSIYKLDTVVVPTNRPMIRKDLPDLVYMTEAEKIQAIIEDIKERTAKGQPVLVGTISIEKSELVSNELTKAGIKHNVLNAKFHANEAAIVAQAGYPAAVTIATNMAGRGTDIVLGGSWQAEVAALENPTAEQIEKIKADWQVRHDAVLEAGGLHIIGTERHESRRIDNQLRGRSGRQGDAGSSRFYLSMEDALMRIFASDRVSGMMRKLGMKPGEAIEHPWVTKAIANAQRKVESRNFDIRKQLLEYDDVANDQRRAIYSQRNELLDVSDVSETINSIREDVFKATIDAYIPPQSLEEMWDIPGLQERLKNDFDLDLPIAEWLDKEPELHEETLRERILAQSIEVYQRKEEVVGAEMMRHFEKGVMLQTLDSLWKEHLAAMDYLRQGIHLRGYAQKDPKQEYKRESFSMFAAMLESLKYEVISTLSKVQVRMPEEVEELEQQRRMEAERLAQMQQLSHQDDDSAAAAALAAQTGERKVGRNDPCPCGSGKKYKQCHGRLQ
# Sequence of Sialic acid-binding Ig-like lectin 9 (Homo sapiens) (Q9Y336 whole entry): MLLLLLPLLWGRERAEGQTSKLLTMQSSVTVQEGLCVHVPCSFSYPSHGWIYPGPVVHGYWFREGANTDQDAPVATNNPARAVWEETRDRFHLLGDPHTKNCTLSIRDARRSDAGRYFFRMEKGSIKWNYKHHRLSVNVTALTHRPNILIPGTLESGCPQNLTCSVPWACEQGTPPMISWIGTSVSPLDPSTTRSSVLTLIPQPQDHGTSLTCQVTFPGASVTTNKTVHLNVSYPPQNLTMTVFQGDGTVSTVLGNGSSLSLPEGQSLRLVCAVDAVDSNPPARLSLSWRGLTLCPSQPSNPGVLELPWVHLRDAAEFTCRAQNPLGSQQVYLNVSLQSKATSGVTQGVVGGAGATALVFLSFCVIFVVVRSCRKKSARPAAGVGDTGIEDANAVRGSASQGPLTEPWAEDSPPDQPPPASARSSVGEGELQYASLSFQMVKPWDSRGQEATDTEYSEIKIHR
SMILES,Percent Effect [1] [%],Percent Effect [2] [%],Percent Effect [3] [%],Percent Effect [4] [%],Percent Effect [5] [%],Percent Effect (Trypanosoma cruzi) [%],Percent Effect [6] [%],Percent Effect [7] [%],Percent Effect (Homo sapiens) [%],Percent Effect [8] [%],Percent Effect [9] [%],Percent Effect [10] [%],Percent Effect [11] [%]
Cc1nc(CN2C[C@@H]3OCCN(c4ncc(F)cn4)[C@@H]3C2)cs1,0.0245,5.33,-1.08,7.05,2.47,-1.74,-58.6,11.3,-21.1,2.24,4.17,15,-7
O=C(c1ccc2c(c1)COC2)N1CCC(Nc2ccccc2)CC1,-4.95,7.79,-0.152,5.07,13.2,5.06,1.78,-4.05,25,1.98,6.8,24.4,-6.83
Cc1cccc(CN2CC[C@@H]3[C@@H]2CCN3C(=O)c2cnoc2C)n1,-3.21,10.8,-2.46,-5.71,-1.95,5.27,34.2,10.7,7.71,5.3,3.96,15.8,-1.59
O=C(c1cnn2c1OCCC2)N1CCC2(CC1)OCCO2,-0.752,2.6,-2.99,3.51,6.26,-6.02,-1.94,7.49,14.6,4.26,6.35,11.5,-7.54
CC(C)N1CCC2(CCN(C(=O)c3cccnc3)CC2)C1,1.13,10.8,1.7,4.26,-12.5,-9.68,8.6,20.9,-1.74,-5.59,-24.9,10.3,-2.2
Cn1c(=O)n(C)c2cc(C3SCC(=O)Nc4ccsc43)ccc21 (configuration not stated),-5.92,6.67,-5.4,-13.6,-2.48,7.27,-11.8,12.9,37.1,-33.2,4.23,12.8,-7.83
O=C(NC1CCC1)[C@@H]1C[C@@H]2CCN(Cc3ccncc3)C[C@H]2O1,-4.4,8,-3.87,0.172,2.75,5.79,-52.1,8.21,21.8,1.98,4.17,12.5,-8.66
CCN1CCC2(COCc3cnc(-c4cccnc4)nc32)C1 (configuration not stated),-4.12,10.8,3.74,3.75,1,-2.44,-4.78,19.9,5.19,8.79,3.24,10.3,2.57
c1ccc(OC[C@H]2CCC[C@]23CN(Cc2nccs2)CCO3)nc1,1.87,0,-0.162,-19.9,5.02,-2.36,-15.2,3.08,34.4,-11.8,1.06,3.85,3.38
